Test results published in the supplement of paper PMC8371130.
Counter-ions that a name gives are not always drawn.

System: HL-1
Assay: relative cell viability (CellTiter-Glo) vs DMSO control (% of DMSO control); higher = more viable cells
Outline: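 Cell viability was determined from CellTiter-Glo luminescence, expressed relative to vehicle-treated control cells. The cells were HL-1 mouse atrial cardiomyocytes, plated at 1000 cells per well in 384-well plates with compounds at 40, 200, 1000 or 5000 nM in 0.01% DMSO. One day after plating, they underwent 48 h of hypoxia (1% O2) in a hypoxic workstation followed by 24 h of reoxygenation in a normal incubator, or were kept in normoxia for an equal time.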

[1] = oxygen condition: hypoxia 48 h (1% O2) + reoxygenation 24 h, 40 nM
[2] = oxygen condition: hypoxia 48 h (1% O2) + reoxygenation 24 h, 200 nM
[3] = oxygen condition: hypoxia 48 h (1% O2) + reoxygenation 24 h, 1000 nM
[4] = oxygen condition: hypoxia 48 h (1% O2) + reoxygenation 24 h, 5000 nM
[5] = oxygen condition: normoxia 72 h, 40 nM
[6] = oxygen condition: normoxia 72 h, 200 nM
[7] = oxygen condition: normoxia 72 h, 1000 nM
[8] = oxygen condition: normoxia 72 h, 5000 nM

Row | SMILES | relative cell viability [1] | relative cell viability [2] | relative cell viability [3] | relative cell viability [4] | relative cell viability [5] | relative cell viability [6] | relative cell viability [7] | relative cell viability [8]
1 | Nc1nc2n[nH]nc2c(=O)[nH]1 [Azaguanine-8] | 92 | 105 | 102 | 111 | 103 | 102 | 98.7 | 104
2 | COc1ccc(CN2CCN(C(c3ccc(F)cc3)c3ccc(F)cc3)CC2)c(OC)c1OC [Lomerizine HCl] | 96.9 | 105 | 108 | 106 | 68.3 | 102 | 106 | 108
3 | CN(C)CC/C=C1/c2ccccc2Sc2ccc(Cl)cc21 [Chlorprothixene] | 105 | 112 | 102 | 115 | 108 | 107 | 118 | 118
4 | Nc1c2c(nc3ccccc13)CCCC2 [Tacrine HCl] | 91.7 | 89.5 | 81.2 | 20.3 | 94.1 | 82.5 | 70.4 | 26.4
5 | CCCCNc1ccc(C(=O)OCCN(C)C)cc1 [Tetracaine hydrochloride] | 97.8 | 104 | 107 | 106 | 103 | 106 | 111 | 108
6 | CC1CCc2c(N3CCC(O)CC3)c(F)cc3c(=O)c(C(=O)O)cn1c23 (centres undefined) [Nadifloxacin] | 103 | 104 | 102 | 110 | 104 | 103 | 100 | 107
7 | CC[C@H](C)[C@H](N)C1=N[C@H](C(=O)N[C@@H](CC(C)C)C(=O)N[C@H](CCC(=O)[O-])C(=O)N[C@H](C(=O)N[C@H]2CCCCNC(=O)[C@H](CC(N)=O)NC(=O)[C@@H](CC(=O)[O-])NC(=O)[C@H](Cc3cnc[nH]3)NC(=O)[C@@H](Cc3ccccc3)NC(=O)[C@H]([C@@H](C)CC)NC(=O)[C@@H](CCCN)NC2=O)[C@@H](C)CC)CS1.[Zn+2] [Bacitracin zinc] | 95.4 | 107 | 109 | 123 | 105 | 107 | 109 | 117
8 | CCC(C)n1ncn(-c2ccc(N3CCN(c4ccc(OCC5COC(Cn6cncn6)(c6ccc(Cl)cc6Cl)O5)cc4)CC3)cc2)c1=O (centres undefined) [Itraconazole] | 99.1 | 101 | 100 | 108 | 103 | 106 | 101 | 107
9 | CCN(CC)CC(=O)Nc1c(C)cccc1C [Lidocaine] | 111 | 106 | 104 | 111 | 112 | 108 | 109 | 112
10 | COc1cc2c(cc1OC)CC(=O)N(CCCN(C)C[C@H]1Cc3cc(OC)c(OC)cc31)CC2 [Ivabradine HCl] | 108 | 106 | 107 | 106 | 105 | 106 | 102 | 106
11 | C[C@](N)(Cc1ccc(O)c(O)c1)C(=O)O [Methyldopa] | 105 | 79.3 | 104 | 103 | 98.8 | 91.9 | 102 | 109
12 | COC(=O)[C@H](Cc1ccccc1)NC(=O)[C@@H](N)CC(=O)O [Aspartame] | 100 | 98 | 103 | 106 | 96.5 | 102 | 100 | 98.1
13 | OCCOCCN1CCN(C2=Nc3ccccc3Sc3ccccc32)CC1 [Quetiapine fumarate] | 98.9 | 104 | 106 | 104 | 103 | 106 | 108 | 108
14 | COc1ccc(-c2nc3cc(C4=NNC(=O)CC4C)ccc3[nH]2)cc1 (centres undefined) [Pimobendan] | 107 | 108 | 99.1 | 109 | 109 | 102 | 114 | 111
15 | CCN(CC)CCNC(C(=O)OCCC(C)C)c1ccccc1 (centres undefined) [Camylofin Chlorhydrate] | 108 | 103 | 106 | 109 | 101 | 100 | 103 | 110
16 | C[C@H](Cc1cc2c(c(C(N)=O)c1)N(CCCO)CC2)NCCOc1ccccc1OCC(F)(F)F [Silodosin] | 106 | 98.3 | 102 | 105 | 102 | 104 | 108 | 104
17 | CC[C@@H]1/C=C(\C)C[C@H](C)C[C@H](OC)[C@H]2O[C@@](O)(C(=O)C(=O)N3CCCC[C@H]3C(=O)O[C@H](/C(C)=C/[C@@H]3CC[C@H](Cl)[C@H](OC)C3)[C@H](C)[C@@H](O)CC1=O)[C@H](C)C[C@@H]2OC [Pimecrolimus] | 98.7 | 93.8 | 101 | 104 | 96.8 | 99.1 | 94.7 | 106

Row | SMILES | relative cell viability [1] | relative cell viability [2] | relative cell viability [3] | relative cell viability [4] | relative cell viability [5] | relative cell viability [6] | relative cell viability [7] | relative cell viability [8]
18 | Nc1ncnc2c1ncn2[C@@H]1O[C@H](CO)[C@@H](O)[C@H]1O [Adenosine] | 104 | 107 | 113 | 108 | 104 | 108 | 111 | 110
19 | CC(C)(Oc1ccc(Cl)cc1)C(=O)O [Clofibric acid] | 106 | 105 | 108 | 115 | 104 | 106 | 104 | 109
20 | N=C(N)NC(=O)c1nc(Cl)c(N)nc1N [Amiloride hydrochloride] | 103 | 105 | 100 | 110 | 106 | 105 | 96.6 | 109
21 | CC[C@H]1OC(=O)C[C@@H](O)[C@H](C)[C@@H](O[C@@H]2O[C@H](C)[C@@H](O[C@H]3C[C@@](C)(O)[C@@H](O)[C@H](C)O3)[C@H](N(C)C)[C@H]2O)[C@@H](CC=O)C[C@@H](C)C(=O)/C=C/C(C)=C/[C@@H]1CO[C@@H]1O[C@H](C)[C@@H](O)[C@@H](OC)[C@H]1OC [Tylosin tartrate] | 102 | 108 | 99.4 | 99 | 101 | 92.6 | 100 | 91.8
22 | Cc1cn(-c2cc(NC(=O)c3ccc(C)c(Nc4nccc(-c5cccnc5)n4)c3)cc(C(F)(F)F)c2)cn1 [Nilotinib] | 101 | 81.4 | 107 | 111 | 105 | 104 | 104 | 108
23 | CNC1CCCN(c2c(F)cc3c(=O)c(C(=O)O)cn(C4CC4)c3c2OC)C1 (centres undefined) [Balofloxacin] | 103 | 93.5 | 101 | 107 | 101 | 99.2 | 99.3 | 107
24 | Nc1nc(=O)c2c([nH]1)NCC(CNc1ccc(C(=O)N[C@@H](CCC(=O)O)C(=O)O)cc1)N2C=O (some centres undefined) [Leucovorin Calcium] | 106 | 111 | 110 | 104 | 98 | 101 | 102 | 95.3
25 | O=S(=O)(O)CCS [Mesna] | 105 | 102 | 116 | 120 | 112 | 109 | 112 | 123
26 | CCCN[C@H]1CCc2nc(N)sc2C1 [Pramipexole dihydrochloride monohydrate] | 103 | 98.2 | 99.8 | 107 | 99 | 105 | 101 | 110
27 | NCCCC[C@H](N[C@@H](CCc1ccccc1)C(=O)O)C(=O)N1CCC[C@H]1C(=O)O [Lisinopril] | 111 | 94.9 | 100 | 107 | 101 | 94.7 | 107 | 108
28 | CC(=O)Nc1ccccc1 [Acetanilide] | 96.5 | 98.9 | 100 | 111 | 101 | 94.9 | 98 | 105
29 | C=C1/C(=C\C=C2/CCC[C@]3(C)[C@@H]([C@H](C)CCCC(C)(C)O)CC[C@@H]23)C[C@@H](O)C[C@@H]1O [Calcitriol] | 90.8 | 91.2 | 92.9 | 91 | 94.5 | 92.6 | 93.6 | 89.9
30 | OC[C@@H](O)[C@@H](O)[C@H](O)[C@H](O)CO [D-Mannitol] | 102 | 86.9 | 113 | 113 | 106 | 98.9 | 108 | 87.3
31 | Cc1cnc(C(=O)NCCc2ccc(S(=O)(=O)NC(=O)NC3CCCCC3)cc2)cn1 [Glipizide] | 109 | 108 | 108 | 109 | 106 | 97.1 | 106 | 110
32 | COc1ccc2cc1Oc1ccc(cc1)C[C@H]1c3c(cc4c(c3Oc3cc5c(cc3OC)CCN(C)[C@@H]5C2)OCO4)CCN1C [Cepharanthine] | 98.8 | 91.7 | 87 | 49.8 | 99.4 | 86.8 | 87.5 | 11.3
33 | CCc1ccc(CCOc2ccc(CC3SC(=O)NC3=O)cc2)nc1 (centres undefined) [Pioglitazone] | 109 | 110 | 114 | 116 | 104 | 107 | 117 | 120
